From PubChem BioAssay (EPA / NIEHS)
Inconclusive results are not listed. Active and inactive are the calls of the source. The calls were made as follows, unless noted: active = hit-call score of the fitted dose curve at least 0.9, where 1 is the maximum; inactive = score below 0.9.

Assays:
[1] = CCTE_Shafer_MEA_dev_firing_rate_mean: CCTE's Neural Network Formation Assay for Mean Firing Rate, Shafer Lab (AID 2284031);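 as to AC50: curve fitted for loss of firing so AC50 reflects decreased mean firing rate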
Summary of the method: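 Steps: seed rat cortical cells (1.5 x 10^5/well) with laminin on PEI-coated MEA; dose day 0; record DIV 5/7/9/12, full media and compound exchange after DIV 5 and 9 recordings; compute well-mean firing rate AUC.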

[2] = CCTE_Shafer_MEA_dev_per_burst_spike_percent: CCTE's Neural Network Formation Assay for Percent of Spikes in a Burst, Shafer Lab (AID 2284032);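 as to AC50: fitted as a decrease in burst spike percentage below DMSO baseline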
Summary of the method: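 Value is trapezoidal AUC over recordings on days 5, 7, 9 and 12 of the well-mean fraction of spikes falling in single-electrode bursts; rat cortical cultures exposed continuously from plating, treatment renewed DIV 5 and 9, fitted downward against DMSO.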

[3] = CCTE_Shafer_MEA_dev_active_electrodes_number: CCTE's Neural Network Formation Assay for Number of Active Electrodes, Shafer Lab (AID 2284040; active = hit-call score of the fitted dose curve at least 0.9, where 1 is the maximum;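 as to AC50: potency for loss of active electrodes versus DMSO so lower counts are hits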)
Summary of the method: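 Counts electrodes per well firing at least 5 spikes/min, recorded on days 5, 7, 9 and 12 in rat cortical cultures dosed continuously from plating (treatment refreshed DIV 5, 9). Value is the area under the curve over recordings, fitted downward relative to DMSO.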

[4] = CCTE_Shafer_MEA_dev_burst_rate: CCTE's Neural Network Formation Assay for Burst Rate, Shafer Lab (AID 2284042)
Summary of the method: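 Cells plated, treated day 0; recorded DIV 5, 7, 9, 12; fed and re-treated DIV 5, 9. Endpoint: bursts per recording time, active-electrode well mean, trapezoidal AUC, fitted in decreasing direction against DMSO baseline.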

[5] = CCTE_Shafer_MEA_dev_bursting_electrodes_number: CCTE's Neural Network Formation Assay for Number of Bursting Electrodes, Shafer Lab (AID 2284043; active = hit-call score of the fitted dose curve at least 0.9, where 1 is the maximum;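 as to AC50: potency is for loss of bursting electrodes relative to DMSO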)
Summary of the method: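 Counted: electrodes with burst rate ≥1 per 2 min in each well. Cells: primary rat cortex, 1.5 x 10^5/well, on 16-electrode MEA wells. Exposure: DIV 0–12, compound renewed DIV 5 and 9. Recording days 5, 7, 9, 12; AUC vs DMSO baseline.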

[6] = CCTE_Shafer_MEA_dev_per_burst_interspike_interval: CCTE's Neural Network Formation Assay for Burst Interspike Interval, Shafer Lab (AID 2284044)
Summary of the method: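 Spontaneous activity of maturing rat cortical networks is recorded on DIV 5, 7, 9 and 12 under chronic compound exposure beginning at plating. Endpoint: burst interspike interval well-mean, collapsed into trapezoidal AUC and fitted in the negative direction relative to DMSO.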

[7] = CCTE_Shafer_MEA_dev_burst_duration_mean: CCTE's Neural Network Formation Assay for Mean Burst Duration, Shafer Lab (AID 2284045);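 as to AC50: curve fitted for loss meaning shorter burst duration than DMSO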
Summary of the method: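 Network-formation assay in primary rat cortical neurons; treatment spans twelve days of development. Mean burst duration per well is integrated by trapezoidal AUC and fitted in the loss-of-signal direction against DMSO baseline.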

[8] = CCTE_Shafer_MEA_dev_interburst_interval_mean: CCTE's Neural Network Formation Assay for Mean Interburst Interval, Shafer Lab (AID 2284046);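 also: well-mean interburst interval of bursting electrodes as AUC over four recording days; curve fitted for decrease in interburst interval relative to DMSO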
Summary of the method: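 Developing rat cortical networks on 48-well MEAs receive compound from the day of plating. Burst intervals from each active electrode are averaged per well, and AUC over the recording days is fitted in the negative direction against DMSO.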

[9] = CCTE_Shafer_MEA_dev_inter_network_spike_interval_mean: CCTE's Neural Network Formation Assay for Mean Inter-network Spike Interval, Shafer Lab (AID 2284047)
Summary of the method: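 Rat cortical cultures, 1.5 x 10^5 cells/well on 48-well MEA plates; continuous exposure days 0–12, medium and compound refreshed DIV 5, 9. Mean time between consecutive network-spike peaks; AUC across DIV 5/7/9/12; DMSO baseline, negative fitting direction.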

[10] = CCTE_Shafer_MEA_dev_network_spike_number: CCTE's Neural Network Formation Assay for Number of Network Spikes, Shafer Lab (AID 2284048);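 also: synchronized bursts across electrodes counted on days 5 7 9 12 and integrated as AUC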;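 as to AC50: fit as a loss of signal meaning fewer network spikes than DMSO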
Summary of the method: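 Extracellular recordings from 16-electrode wells track network formation in rat cortical cultures under continuous treatment from plating. The endpoint is network spike number, expressed as AUC across DIV 5–12 relative to DMSO vehicle.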

[11] = CCTE_Shafer_MEA_dev_network_spike_peak: CCTE's Neural Network Formation Assay for Mean Number of Electrodes in Network Spike, Shafer Lab (AID 2284049);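 as to AC50: fitted for loss of signal meaning fewer electrodes in network spikes than DMSO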
Summary of the method: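 Continuous 12-day exposure of rat cortical cultures, starting at plating, on MEA plates. Endpoint: electrodes participating in network-spike peaks, AUC across DIV 5–12, DMSO as negative control.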

[12] = CCTE_Shafer_MEA_dev_spike_duration_mean: CCTE's Neural Network Formation Assay for Mean Spike Duration, Shafer Lab (AID 2284051);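 also: mean network spike duration pooled as area under curve over DIV 5 to 12 recordings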;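 as to AC50: potency for a decrease in mean network spike duration versus DMSO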
Summary of the method: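 Readout is the average length of network spikes, clustered firing across electrodes, summed over DIV 5, 7, 9 and 12 as area under the curve. Neurons from rat cortex developed networks on MEA plates under continuous 12-day exposure.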

[13] = CCTE_Shafer_MEA_dev_network_spike_duration_std: CCTE's Neural Network Formation Assay for Standard Deviation of Network Spike Duration, Shafer Lab (AID 2284052);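 also: area under curve of spike duration SD across recording days 5 to 12; hits are decreases in network spike duration SD versus DMSO vehicle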
Summary of the method: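 Read-out is the trapezoidal area-under-the-curve across recordings made on days 5, 7, 9 and 12, fitted in the negative direction against DMSO baseline. Neurons were primary rat cortical cells treated from day 0, with treatment renewed at each feed.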

[14] = CCTE_Shafer_MEA_dev_per_network_spike_spike_number_mean: CCTE's Neural Network Formation Assay for Mean Number of Spikes in a Network Spike, Shafer Lab (AID 2284053)
Summary of the method: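 Continuous twelve-day exposure of developing rat cortical networks grown over 16 microelectrodes per well; spontaneous firing is captured at four time points, and the per-network-spike spike number is integrated over development by trapezoidal AUC.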

[15] = CCTE_Shafer_MEA_dev_per_network_spike_spike_percent: CCTE's Neural Network Formation Assay for Percent of Spikes in a Network Spike, Shafer Lab (AID 2284054)
Summary of the method: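 Developing networks of rat cortical neurons are dosed at day 0 and recorded extracellularly four times up to day 12. The endpoint is the area under the curve of percent spikes in network spikes, fitted in the negative direction relative to DMSO.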

[16] = CCTE_Deisenroth_AIME_384WELL_CTox_Active: Cytotoxicity Assessment (CTOX) in CCTE's 384-well Estrogen Receptor Transactivation Assay with AIME metabolic competence (metabolism positive), Deisenroth Lab (AID 2284037; active = hit-call score of the fitted dose curve at least 0.9, where 1 is the maximum;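 also: chemicals first conditioned 2 h by alginate-bound induced rat liver S9 before cells; activity means signal loss indicating cell death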)
Summary of the method: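 VM7Luc4E2 breast cells received medium pre-incubated 2 h with chemical over alginate microspheres holding induced male Sprague Dawley rat liver S9; viability read 24 h later by protease-substrate fluorescence. Loss of signal, bidirectional fit, 0.002–200 uM.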

[17] = CCTE_Deisenroth_AIME_384WELL_CTox_Inactive: Cytotoxicity Assessment (CTOX) in CCTE's 384-well Estrogen Receptor Transactivation Assay without AIME metabolic competence (metabolism negative), Deisenroth Lab (AID 2284039; active = hit-call score of the fitted dose curve at least 0.9, where 1 is the maximum;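 also: cell viability via live-cell protease substrate cleaved to fluorescent probe; cells exposed 24 h to medium preincubated 2 h with alginate-water beads without S9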)
Summary of the method: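 Metabolism-negative arm: chemicals (10-point, 0.002 - 200 uM) preincubated 2 h with alginate-water lids, medium moved onto VM7Luc4E2 cells for 24 h. Fluorescent live-cell protease readout; bidirectional curve fit.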

[18] = target: Estrogen receptor (Homo sapiens) (UniProt P03372); experiment: CCTE_Deisenroth_AIME_384WELL_LUC_Inactive: CCTE's 384-well Estrogen Receptor Transactivation Assay without AIME metabolic competence (ERTA luciferase; metabolism negative), Deisenroth Lab (AID 2284038; active = hit-call score of the fitted dose curve at least 0.9, where 1 is the maximum;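 also: hits raise estrogen receptor luciferase signal so potencies reflect agonists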)
Summary of the method: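 VM7Luc4E2 ER transactivation, luciferase bioluminescence after 24 h, using medium pre-incubated 2 h with S9-free alginate microspheres. Concentrations 0.002–200 uM; gain of signal fitted relative to 17beta-estradiol.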

[19] = target: Estrogen receptor (Homo sapiens) (UniProt P03372); experiment: CCTE_Deisenroth_AIME_384WELL_LUC_Shift: CCTE's 384-well Estrogen Receptor Transactivation Assay with AIME metabolic competence data shift (ERTA luciferase; difference in metabolism positive and negative), Deisenroth Lab (AID 2284041);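 also: shift is response with S9 minus without S9 so positive means metabolism raised ER signal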
Summary of the method: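 Here, parent compounds undergo 2 h phase I metabolism by PB/BNF-induced rat S9 before 24 h transactivation in VM7Luc4E2 cells; the curve models S9-positive minus S9-negative response over a 10-point series.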

Sequence of Estrogen receptor (Homo sapiens) (P03372 whole entry, looked up): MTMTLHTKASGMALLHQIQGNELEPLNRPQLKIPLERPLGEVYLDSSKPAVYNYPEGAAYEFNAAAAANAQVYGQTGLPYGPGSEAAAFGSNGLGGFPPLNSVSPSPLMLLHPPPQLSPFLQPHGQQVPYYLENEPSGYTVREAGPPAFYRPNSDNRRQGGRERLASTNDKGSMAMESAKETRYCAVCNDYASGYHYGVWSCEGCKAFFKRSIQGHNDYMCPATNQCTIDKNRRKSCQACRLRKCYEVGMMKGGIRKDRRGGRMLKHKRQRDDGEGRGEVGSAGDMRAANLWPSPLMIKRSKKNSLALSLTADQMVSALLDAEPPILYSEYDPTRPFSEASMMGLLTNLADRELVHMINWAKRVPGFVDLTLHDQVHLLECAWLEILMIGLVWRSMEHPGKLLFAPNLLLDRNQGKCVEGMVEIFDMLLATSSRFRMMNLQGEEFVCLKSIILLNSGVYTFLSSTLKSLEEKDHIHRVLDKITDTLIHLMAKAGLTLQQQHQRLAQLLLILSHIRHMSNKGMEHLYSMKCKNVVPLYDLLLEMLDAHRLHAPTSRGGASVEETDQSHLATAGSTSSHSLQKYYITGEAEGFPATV

Compound: CC/C(=C(/CC)c1ccc(O)cc1)c1ccc(O)cc1
- AC50 [1]: 3.24 µM (active)
- AC50 [2]: 15 µM (active)
- AC50 [3]: 10.4 µM (active)
- outcome [4]: inactive
- AC50 [5]: 9.74 µM (active)
- outcome [6]: inactive
- outcome [7]: inactive
- outcome [8]: inactive
- outcome [9]: inactive
- AC50 [10]: 0.077 µM (active)
- AC50 [11]: 11.3 µM (active)
- AC50 [12]: 15 µM (active)
- outcome [13]: inactive
- AC50 [14]: 5.65 µM (active)
- AC50 [15]: 3.87 µM (active)

Compound: Oc1ccccc1
- outcome [1]: inactive
- outcome [2]: inactive
- outcome [16]: inactive
- outcome [17]: inactive
- outcome [4]: inactive
- outcome [6]: inactive
- AC50 [7]: 6.18 µM (active)
- outcome [8]: inactive
- outcome [9]: inactive
- outcome [10]: inactive
- outcome [11]: inactive
- outcome [12]: inactive
- outcome [13]: inactive
- outcome [14]: inactive
- outcome [15]: inactive

Compound: OCCO
- outcome [16]: inactive
- AC50 [18]: 19.8 µM (active)
- outcome [17]: inactive
- outcome [19]: inactive

Compound: CCCCCCCCCC(=O)O
- outcome [16]: inactive
- outcome [17]: inactive

Compound: Cc1oc2c(NC(=O)c3c(Cl)cccc3Cl)cccc2c1C(C)(C)O
- outcome [16]: inactive
- outcome [18]: inactive
- outcome [17]: inactive
- outcome [19]: inactive

Compound: CCCOC(=O)c1cc(O)c(O)c(O)c1
- outcome [16]: inactive
- AC50 [18]: 43.6 µM (active)
- outcome [17]: inactive
- outcome [19]: inactive

Compound: CN1C(=O)CC[C@H]1c1cccnc1
- outcome [1]: inactive
- outcome [2]: inactive
- outcome [3]: inactive
- outcome [4]: inactive
- outcome [5]: inactive
- outcome [6]: inactive
- outcome [7]: inactive
- outcome [8]: inactive
- outcome [9]: inactive
- outcome [10]: inactive
- outcome [11]: inactive
- outcome [12]: inactive
- outcome [13]: inactive
- outcome [14]: inactive
- outcome [15]: inactive
